FadD28 FP inh: blocks FadD28 binding to the bisubstrate probe | AID 588549 | fluorescence polarization | inhibition, % at 12.5 µM | hit rate 0.22% among 360,000; in the data active means inhibition above about 8.5%, passing the limit was not always enough; inconclusive means no clear call, values can overlap the other calls
RecA intein inh: blocks M. tuberculosis RecA intein splicing | AID 2221 | inhibition, % (no concentration beside the values) | hit rate 0.75% among 290,000 | cell-free RecA intein splicing, fluorescence | P9WHJ3; in the data active means inhibition above about 30%; inconclusive means no clear call, values can overlap the other calls;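 further: 0% = vehicle wells and 100% = reference inhibitor control wells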
Rv3671c inh: inhibitors of M. tuberculosis serine protease Rv3671c; inhibition, % at 5.96 µM; hit rate 0.048% among 320,000; P9WHR9; in the data active means inhibition above about 38%;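 further: extracellular domain of Rv3671c used as enzyme; 0% = enzyme with DMSO and 100% = no enzyme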
Target sequence (P9WHR9 whole entry, looked up, the tested form may be a part): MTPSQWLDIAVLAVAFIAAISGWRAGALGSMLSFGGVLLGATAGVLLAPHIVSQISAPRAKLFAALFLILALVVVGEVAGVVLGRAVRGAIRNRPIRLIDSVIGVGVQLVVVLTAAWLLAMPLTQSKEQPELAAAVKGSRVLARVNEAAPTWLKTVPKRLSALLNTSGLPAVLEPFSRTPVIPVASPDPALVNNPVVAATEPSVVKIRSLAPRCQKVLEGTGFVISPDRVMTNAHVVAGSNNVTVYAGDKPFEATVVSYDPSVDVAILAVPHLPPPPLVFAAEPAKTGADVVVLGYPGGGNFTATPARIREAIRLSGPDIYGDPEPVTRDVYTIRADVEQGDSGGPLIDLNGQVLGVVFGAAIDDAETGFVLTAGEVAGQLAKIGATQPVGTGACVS
Mtb hypoxia inh: reduces hypoxia-regulated biosensor signal in M. tuberculosis. M. tuberculosis hypoxia-regulated fluorescent reporter, fluorescence. fluorescence inhibition, % (test concentration not listed). hit rate 0.1% among 300,000; in the data active means fluorescence inhibition mostly above about 23%, no sharp cut-off; inactive means mostly below about 17%
Mtb UGM inh: inhibitors of M. tuberculosis UDP-galactopyranose mutase | inhibition, % at 10 µM | hit rate 0.06% among 320,000 | P9WIQ1 | purified UGM, fluorescence polarization probe displacement | AID 504406; in the data active means inhibition above about 10%, passing the limit was not always enough; inconclusive means no clear call, values can overlap the other calls
GFP chromophore: counter-screen GFP chromophore formation inhibition; EC50, µM; cell-free GFP chromophore formation, fluorescence; shares compounds with RecA intein inh; hit rate 83% among 2,100; call rule not given here
An asterisk follows results filed as active; ? = inconclusive; . = no result shown. Sampled rows, rich in hits. Any-hit rate of the full collection: about 0.92%.

SMILES	FadD28 FP inh	RecA intein inh	Rv3671c inh	Mtb hypoxia inh	Mtb UGM inh	GFP chromophore
CC1=NN(c2ccc(N)cc2)C(=O)C1	-1.2	74.3*	-8.6	-0.7	0.8	2.92*
CC[N+](C)(C)CC/C=C1/c2ccccc2Sc2ccc(Cl)cc21	-1.5	14.3	-0.7	8.2	-1.3	.
CC=C(C)C(=O)Nc1cccc(C2=NOC3(C2)CC(C(N)=O)N(C(=O)COc2ccc(Cl)cc2)C3)c1 (stereo not given)	.	.	.	8.3	.	.
CCc1ccc(OCC(=O)N/N=C2\CC(=O)c3ccccc32)cc1	-1.3	53.0*	-68.3	.	1.6	8.83*
CCC(C)C(CNC)NCC(Cc1ccc(O)cc1)NCC(C)(C)C (stereo not given)	.	.	.	4.6	.	.
C=CCOc1ccccc1C=NNC(=O)Cc1ccc(C)cc1	.	.	.	5.6	.	.
NC(=O)c1ccc(NCCc2cccs2)cc1	-0.5	.	.	.	.	.
Cc1noc(C)c1S(=O)(=O)N(C)CC1Oc2ccc(NC(=O)CCC(F)(F)F)cc2C(=O)N(C(C)CO)CC1C (stereo not given)	.	.	.	21.3	.	.
COc1cccc(C(=O)C(C#N)=NNc2cccc(-c3ccnc(C)n3)c2)c1	.	.	.	6.1	.	.
CCCCCCC(=O)O	-2.3	.	-1.6	.	.	.
Cc1[nH][nH]c(=O)c1C(c1c(C)[nH][nH]c1=O)c1cn(Cc2ccc(Cl)c(Cl)c2)c2ccccc12	1.8	0.9	-156.7	2.2	0.7	.
Cc1cc(C)cc(OC(=O)CS(=O)c2ccc(C(F)(F)F)cc2[N+](=O)[O-])c1 (stereo not given)	1.0	43.0*	-3.3	5.2	-0.2	6.33*
C/C(CC(=O)N1CCN(C=O)CC1)=N\NC(=O)c1cccc([N+](=O)[O-])c1	-0.9	71.3*	3.1	.	0.2	32.5*
Clc1ccc(CSC(Cn2ccnc2)c2ccc(Cl)cc2Cl)cc1 (stereo not given)	-10.3	41.7*	0.0	.	-1.9	23.1*
CCCCN(C(=O)c1cccc2c(=O)c(C)c(-c3ccccc3)oc12)c1ccccc1	-2.1	32.8*	.	1.3	.	>38
CCCCCCCCCCC[N+](C)(C)CC/C=C1/c2ccccc2Sc2ccc(Cl)cc21	-15.0	63.3*	2.9	.	-3.8	9.48*
NC(=NOC(=O)c1ccccc1Br)c1ccc([N+](=O)[O-])cc1	.	.	.	10.7	.	.
COc1ccc(C(=O)C2C(c3ccc(-c4ccccc4[N+](=O)[O-])o3)NC(=O)NC2(O)C(F)(F)F)cc1 (stereo not given)	-3.7	64.5*	-57.9	6.7	3.6	32.3*
CCOC(=O)Cc1[nH]nc2c1C(c1cc(OC)ccc1OC)C(C#N)=C(N)O2 (stereo not given)	-3.0	62.6*	6.0	1.3	0.9	4.56*
O=C1C(NS(=O)(=O)c2ccc(Br)cc2)=C(N2CCCCC2)C(=O)c2ccccc21	-1.8	11.9	-18.7	-8.9	0.6	.
CC(=O)N(N=Cc1cccc(C)c1)c1nc(-c2ccc(Br)cc2)cs1	.	.	.	2.3	.	.
O=C1CCCC(=NNC(=O)c2ccc(NS(=O)(=O)c3cccs3)cc2)C1	.	.	.	1.7	.	.
CC(C)(C)C(=O)C(C#N)=Cc1ccc(O)cc1	.	.	.	-0.4	.	.
N#CC(C#N)=NNc1ccc(S(=O)(=O)N2CCCCC2)cc1	-0.1	58.3*	-9.8	18.8	1.3	18.5*
CCC1CCCCN1S(=O)(=O)c1ccc2c(c1)CCN2C(=O)C1CCC1 (stereo not given)	-4.0	7.7	-8.8	13.9	-1.3	.
SMILES	FadD28 FP inh	RecA intein inh	Rv3671c inh	Mtb hypoxia inh	Mtb UGM inh	GFP chromophore
O=C(O)c1ccc2c3c(ncnc13)-c1ccccc1C2=O	.	43.6*	2.9	2.2	2.5	4.36*
C/C(CC(=O)Nc1cccnc1)=N\NC(=O)c1ccc([N+](=O)[O-])c(Cl)c1	-0.7	61.1*	-13.9	.	-0.4	34.7*
Cc1ccc(C[n+]2c(-c3ccc(C)cc3)cc(-c3ccc(C)cc3)cc2-c2ccc(C)cc2)cc1	-8.4	55.6*	-2.1	.	-2.3	14.2*
O=c1[nH]cc(NCc2ccccc2)c(=O)[nH]1	0.0	.	.	.	.	.
CCN=c1scc(-c2ccco2)n1N=Cc1ccc(OC)c(O)c1	.	.	.	7.1	.	.
C#CCOC(=O)c1ccccc1C(=O)n1nnc2ccccc21	-0.9	50.5*	-1.9	8.1	0.8	35.1*
CC(=O)ON=C(N)c1ccc(-c2csnn2)cc1	.	.	.	-8.5	.	.
C=CCSC(=C(C#N)C#N)c1cc2c([nH]1)CCCC2	-1.4	70.3*	0.4	.	-1.6	16.9*
O=C(OCCN1C(=O)c2ccccc2C1=O)c1cc(S(=O)(=O)N2CCOCC2)ccc1Cl	-3.8	2.3	-1.1	.	1.1	.
CC=CC(=O)Nc1cccc(C2=NOC3(C2)CC(C(N)=O)N(C(=O)c2ccccc2)C3)c1 (stereo not given)	.	.	.	-1.4	.	.
Cc1nn(C)c(C)c1NC(=O)CCl	1.1	-2.1	-5.4	1.9	1.3	.
CCCC1SC(=NN=Cc2ccc(C)cc2)N(Cc2ccc(OC)cc2)C1=O (stereo not given)	.	.	.	0.9	.	.
CCc1nc2ccc(C(=O)NCCCn3ccnc3)cn2c1N(C)Cc1ccc(OC)cc1	-2.3	.	.	.	.	.
Cc1ccc(/C=C2\NC(=S)NC2=O)cc1[N+](=O)[O-]	-2.7	2.5	7.0	3.1	2.5	.
CCc1ccc(Nc2n[n+](-c3ccccc3)c(-c3c(Cl)cccc3Cl)s2)cc1	-4.3	49.1*	11.9	.	2.0	15.6*
COC(=O)CS(=O)(=O)c1nnc([C@H](Cc2ccccc2)NC(=O)OC(C)(C)C)o1	1.0	68.7*	2.1	.	0.0	14.5*
O=C1C(=Cc2ccco2)CCCC1=Cc1ccco1	-0.4	.	.	.	.	.
Cc1cccc(CS(=O)(=O)c2nnc([C@H](Cc3ccccc3)NC(=O)OC(C)(C)C)o2)c1	-2.6	36.4*	-22.2	5.8	-1.7	10.9*
COc1ccc2nc3ccccc3nc2c1N	-1.9	64.0*	-20.1	13.9	2.7	39.7*
CC1=NN(c2ccc(C)cc2C)C(=O)C1C(c1cccc(O)c1)C1C(=O)N(c2ccc(C)cc2C)N=C1C (stereo not given)	-3.7	97.0*	-171.2	.	1.0	1.4*
COC(=O)c1cccc(C23CC4(C2)C(CN(Cc2cccnc2)C4c2ccccc2)C3c2ccccc2)c1 (stereo not given)	.	.	.	6.4	.	.
Cc1cc(/C=C2\SC(=S)NC2=O)c(C)n1-c1cccc(O)c1	16.7*	-2.1	0.9	4.3	1.7	.
Cc1c(OCC(=O)Nc2cccnc2)ccc2c3c(c(=O)oc12)CCC3	-2.8	93.7*	2.7	7.7	-6.5	10.3*
O=C1C=C(c2cccc3c2oc2ccccc23)CC(c2ccc(F)cc2)C1 (stereo not given)	.	.	.	17.4	.	.
c1ccc(-c2nnsc2-c2ccccc2)cc1	.	2.2	-6.1	9.6	-0.1	.
CC(C)c1[nH]nc2c1C(C(C)C)C(C#N)=C(N)O2 (stereo not given)	-1.2	5.6	2.0	3.7	-2.0	.

Screens as filed in PubChem BioAssay.
